High-throughput results from PubChem.
Hits are enriched below; roughly 2.4% of the tested compounds scored in any of these assays.
D2 antag – HTS Assay for Allosteric Antagonists of the Human D2 Dopamine Receptor: Primary Screen for Antagonists. D(2) dopamine receptor (Homo sapiens), P14416. HEK293 TREx D2 cells, calcium flux, dopamine EC80. inhibition, % at 10 µM. actives 2% (n = 340,000); in the data active = inhibition above about 30%; inactive = below that, where a call was filed; also: 0% is about no effect
Target sequence (P14416 whole entry, looked up): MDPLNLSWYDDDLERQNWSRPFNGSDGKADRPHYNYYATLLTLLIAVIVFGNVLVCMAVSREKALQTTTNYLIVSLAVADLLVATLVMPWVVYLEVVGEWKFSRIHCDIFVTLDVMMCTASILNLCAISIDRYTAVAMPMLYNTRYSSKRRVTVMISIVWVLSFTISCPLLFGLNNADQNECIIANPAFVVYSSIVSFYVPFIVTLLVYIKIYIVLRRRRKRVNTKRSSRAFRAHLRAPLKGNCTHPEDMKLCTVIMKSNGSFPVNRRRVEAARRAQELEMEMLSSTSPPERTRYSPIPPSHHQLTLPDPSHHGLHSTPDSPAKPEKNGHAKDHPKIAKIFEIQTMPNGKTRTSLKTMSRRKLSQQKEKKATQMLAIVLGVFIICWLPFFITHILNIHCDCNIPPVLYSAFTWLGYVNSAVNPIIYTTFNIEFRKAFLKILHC
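Inhibition of EC80 dopamine-driven calcium flux, recorded kinetically, defines activity here; cells are a tetracycline-induced HEK293 T-REx line expressing force-coupled D2.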
D2 PAM-1 – Beta-Arrestin HTS for Positive Allosteric Modulators of the Human D2 Dopamine Receptor: Potentiators | actives 0.23% (n = 360,000) | AID 624464, 2012 | D(2) dopamine receptor (Homo sapiens), P14416 | potentiation, % (test concentration not listed) | DiscoveRx D2 beta-arrestin cells, luminescence, 90 min; 100% = 57 uM dopamine signal; in the data active = potentiation above about 50%
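PathHunter D2 cells, attached overnight at 37 deg C, received compound in DMSO plus dopamine at EC20 (50 nM final) for 90 min at 37 deg C. Beta-arrestin recruitment was read as luminescence after 1 h with detection reagent at ambient temperature.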
D2 PAM-2 – HTS Assay for Positive Allosteric Modulators of the Human D2 Dopamine Receptor: Primary Screen for Potentiators | potentiation, % at 10 µM | actives 0.34% (n = 340,000) | HEK293 T-REx D2, calcium flux, EC20 dopamine potentiation | D(2) dopamine receptor (Homo sapiens), P14416;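 active = potentiation over 3 SD above the plate norm, cut at about 30% in these data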; also: 0% is about no effect
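Primary screen. Calcium kinetics in induced HEK293 T-REx D2 cells: compound pre-addition 180 s, EC20 dopamine, 180 s more.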
D2 ag-1 – Beta-Arrestin HTS for Positive Allosteric Modulators of the Human D2 Dopamine Receptor: Agonists; D(2) dopamine receptor (Homo sapiens), P14416; DiscoveRx PathHunter D2 beta-arrestin, luminescence, 90 min; 100% = 57 uM dopamine signal; activation, % (no concentration beside the values); actives 0.084% (n = 360,000); AID 624465, 2012; in the data active = activation above about 40%
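DiscoveRx PathHunter D2 beta-arrestin cells (2,100/well) attached overnight, then compound-stimulated 90 min at 37 C in HBSS/10 mM HEPES/0.1% Tween-20 buffer; beta-galactosidase complementation read by luminescence after 1 h at ambient temperature. Dopamine 57 uM final (EC100) as control.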
D2 ag-2 – HTS Assay for Allosteric Agonists of the Human D2 Dopamine Receptor: Primary Screen for Agonists | D(2) dopamine receptor (Homo sapiens), P14416 | HEK293 T-REx D2 cells, calcium flux agonist mode | activation, % at 2 µM | actives 0.53% (n = 340,000) | AID 485358, 2010;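 active = activation over 3 SD above normal in the single-dose calcium agonist read, cut at about 30% in these data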; also: 0% is about no effect
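Agonism scored from kinetic calcium signal (1 read/sec, 180 s) following compound pin transfer, after a 10 s baseline. Cells: HEK293 Trex line expressing inducible D2 receptor coupled to calcium, dye-loaded after overnight culture at 30 C.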
Numbers without * were called inactive; ? = inconclusive; / = not tested or not shown; ! = not active in a repeat.

SMILES	D2 antag	D2 PAM-1	D2 PAM-2	D2 ag-1	D2 ag-2
O=C(CSCc1cccc(Br)c1)N/N=C/c1ccc2c(c1)OCO2	33.5*	-6.6	-0.2	-3.5	0.0
CC1(C)Cc2cccc(OCC(=O)OCC(=O)Nc3ccc(S(N)(=O)=O)cc3)c2O1	/	1.0	/	-3.0	/
COc1cc(Nc2ncc3c(n2)CCN(Cc2cccc(C)c2)C3)cc(OC)c1	/	/	-4.3	/	5.5
COc1cccc(C(=O)NCC(=O)N2CCC3(CC2)NCCc2[nH]cnc23)c1OC	30.4*	-3.4	3.8	-1.2	0.5
O=C(c1ccccc1Cl)n1nc(-c2ccco2)nc1NCc1cccs1	/	/	-7.3	/	-0.8
CN1CCN(c2ccccc2NC(=O)COc2ccccc2)CC1	-22.2	-12.1	-4.4	0.2	0.1
COCCNC(=O)NC(=O)CN1CCN(C(c2ccccc2)c2ccccc2)CC1	13.0	-8.6	-2.5	-0.5	1.0
COc1ccccc1C(O)P(=O)(OC(C)C)c1ccc(N(C)C)cc1 (configuration not stated)	31.2*	-3.6	-3.2	0.3	0.5
O=C(CN1CCc2ccccc2C1)Nc1ccccc1Cl	60.6*	-40.6	-4.6	7.9	30.5*
Cc1ccc(-c2nc(CS(=O)CC(=O)NCCN3CCCC3)c(C)o2)cc1 (configuration not stated)	-5.0	-3.8	-7.2	-5.0	-0.9
CCSc1nnc(-c2sc3nnc(-c4ccccc4)c(-c4ccccc4)c3c2N)o1	-26.8	-14.1	-2.0	-3.9	39.3*
COc1cc([C@@H]2OC[C@@H]3[C@H]2CO[C@@H]3c2ccc3c(c2)OCO3)ccc1O	/	-5.4	/	0.0	/
O=C(NC1CC1)C1CCN(S(=O)(=O)c2ccc(Cl)cc2)CC1	32.0*	-5.3	5.7	0.5	-0.4
O=C(O)c1nn2cc(CCO)cnc2c1Cl	-6.2	-5.3	33.5*	0.7	1.0
CCC(Cn1nnc2ccccc2c1=O)NC(=O)Nc1cccc(C)c1C (configuration not stated)	/	/	-16.6	/	/
CCCNC(=O)C1(C)CCCN(CCC(=O)c2ccccc2)C1 (configuration not stated)	/	-6.3	/	-2.6	/
Cc1ccc(C(=O)NCCN2CCCC2)cc1	7.7	-16.9	-30.9	-3.2	-0.1
NNC(=O)CN1C(c2ccccc2)=Nc2ccc(Br)cc2C1c1ccccc1 (configuration not stated)	81.5*	-17.0	-32.1	-5.8	-0.2
COC(=O)c1ccc(C)c(NC(=O)CCc2ccc(OC)cc2)c1	-10.8	-6.7	-3.1	0.1	-0.8
Cc1nc2ccc(S(=O)(=O)N(C)CC(=O)Nc3ccc(C(C)C)cc3)cc2s1	/	/	13.4	/	1.4
CCN(CC)c1ccc(NC(=O)c2c(OC)cccc2OC)c(C)c1	33.6*	-2.1	-10.9	-2.4	0.6
O=C(NC1CCCC1)c1ccc2c(c1)N(Cc1ccccc1)CCS2	-5.8	2.6	-3.9	1.7	-0.1
N#Cc1cc(C(=O)c2ccccc2O)cn(-c2nccs2)c1=O	24.0	-25.9	2.7	-3.4	138.3*
O=C(Nc1ccc(C(F)(F)F)cc1Cl)c1ccc(Cn2cc(Br)cn2)o1	37.2*	-6.5	-22.1	2.3	1.7
CCOC(=O)CCNC(=O)N1CCC(CCOc2ccccc2)(C(=O)OCC)CC1	/	-1.1	/	0.8	/
SMILES	D2 antag	D2 PAM-1	D2 PAM-2	D2 ag-1	D2 ag-2
Cc1ccccc1CS(=O)(=O)CCC(=O)NCCCN1CCN(c2ccccc2F)CC1	55.2*	-28.3	-25.3	4.7	42.8*
CCCC(=O)Nc1ccc(S(=O)(=O)N2CCc3ccccc32)cc1	/	-13.2	/	-2.1	/
CCOc1ccc2oc(=O)cc(CN3CCN(C(=O)c4cccc(F)c4)CC3)c2c1	/	/	-6.4	/	-0.3
CSc1cccc(NC(=O)C2CCCN(S(=O)(=O)c3ccc4c(c3)CCCN4C(C)=O)C2)c1 (configuration not stated)	/	/	-4.0	/	0.0
Cc1cc(F)ccc1S(=O)(=O)N1CCCOC1CNC(=O)C(=O)NCCN1CCOCC1 (configuration not stated)	5.3	13.7	2.8	3.1	1.6
COc1ccc(OC)c(-n2nnnc2SCC(=O)Nc2ccccc2OC)c1	31.1*	-1.0	14.0	4.0	7.6
Cc1cc(NC(=O)c2cccs2)ncc1NC(=O)c1cccc(F)c1	-17.3	-1.7	3.2	-2.7	0.0
COc1ccc(C/C(N)=N/OC(=O)c2cccc([N+](=O)[O-])c2)cc1	-10.6	50.5*	8.9	10.5	-0.6
CSc1ccc(CCNC(=O)CN2C(=O)COc3ccc(S(=O)(=O)N4CCCCCC4)cc32)cc1	/	/	4.8	/	-0.9
COc1ccc(C(C(=O)NC2CCCC2)N(CCC(C)C)C(=O)CCC(=O)Nc2cc(C)on2)cc1 (configuration not stated)	34.8*	2.1	3.3	2.2	-0.8
O=C(c1ccc([N+](=O)[O-])o1)N1CCN(c2nc3c(Cl)cccc3s2)CC1	0.1	69.4*	2.5	10.2	0.1
COC(C[C@H](O)C[C@H](O)[C@H](C)OCc1ccccc1)OC	37.8*	-3.7	12.4	-3.5	-1.0
O=C1C=C(c2ccccc2)C[C@H](c2cccs2)[C@H]1n1nnc([N+](=O)[O-])n1	/	57.8*	-1.4	13.3	/
CCCCn1c(SCC(=O)c2ccc(OC)c(OC)c2)nc2cc(S(N)(=O)=O)ccc21	14.3	2.4	3.1	-1.3	0.2
Cc1c(O)c(CN2CCCCC2)cc2c1oc(=O)c1ccccc12	65.9*	-51.7	-13.4	-2.3	-1.4
COc1ccccc1/C=C\C(=O)NCC(=O)N/N=C/c1cccc(OC)c1O	49.5*	-35.0	-22.9	-0.2	-0.8
O=C(NCCCNC(=O)c1ccccn1)c1ccc(Cl)cc1	14.5	-4.7	-9.2	-0.1	0.5
OCCCN1CCN(CCOc2ccccc2-c2ccccc2)CC1	66.6*	-10.7	-28.4	-3.0	-0.1
O=C1CCCN1CCCN=c1c([N+](=O)[O-])nn(-c2ccc(Cl)cc2)n1O	/	51.8*	6.2	9.2	/
O=C(CCc1ccc(S(=O)(=O)N2CCOCC2)cc1)N/N=C/c1ccc(O)c(O)c1O	-3.2	82.1*	10.1	?	0.5
CCOC(=O)C1=C(C)N=c2s/c(=C3/C(=O)Nc4ccccc43)c(=O)n2C1c1ccc(C)cc1 (configuration not stated)	-5.5	-17.7	2.8	-4.6	-0.9
